Assay outcomes as filed in PubChem BioAssay.
HSF-1 act: increases HSF-1 driven luciferase reporter signal. NIH3T3-HGL HSF-1 luciferase reporter, MG132, 8 h; 100% = twice DMSO control signal. AID 504408. 300,000 compounds, 1.7% hits. activation, % at 9 µM;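 active = mean replicate activation of at least 50% with a set share of replicates each reaching 50%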;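 also: 0% = median of the neutral control wells and 100% = twice that signal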
Hsp70 act: switches on Hsp70 transcription; HeLa Hsp70 promoter luciferase reporter, luminescence; scaled: vehicle 0, proteasome-inhibitor control 100%; activation, % at 10 µM; AID 1203; 200,000 compounds, 0.04% hits;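 active = activation above the mean across all tested compounds plus 3 SD, cutoff set per campaign, cut at about 5.5% in these data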;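 also: 100% = MG132 at 30 µM as the positive control and 0% = DMSO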
TNF death inh: TNF-alpha cell death inhibition in Jurkat FADD-/- cells | Jurkat FADD-/- TNF necroptosis rescue, ATP luminescence, 24 h; 0 = TNF only, 100 = no-TNF cells | activation (protection from cell death), % at 10 µM | 220,000 compounds, 0.068% hits | AID 463075;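 active = activation, meaning protection from cell death, of at least 50% relative to plate controls; inactive = activation below 50%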;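 also: necroptosis triggered by 40 ng/mL TNF-alpha added together with compound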
L929 necroptosis: blocks zVAD induced death of L929 cells | AID 1377 | viability rescue, % at 10 µM | 220,000 compounds, 0.38% hits | L929 zVAD necroptosis rescue, ATP luminescence, 24 h; with zVAD 60 µM;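 active = activation, scaled between plate controls, above about 75%, limit read from the data; inactive = activation under that limit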;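 also: 0% = zVAD with DMSO and 100% = DMSO alone without zVAD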
The depositor's hits bear a star; x = no result given. This is a sample that favours compounds with a hit; in the whole collection about 1.9% have one here.

SMILES | HSF-1 act | Hsp70 act | TNF death inh | L929 necroptosis
Cc1onc(-c2ccc(Cl)cc2)c1-c1ccnn1S(=O)(=O)c1cccc(C(F)(F)F)c1 | 22.2 | x | 3.4 | 1.0
CN(C)c1nc(C=C(C#N)C#N)c(Cl)n1-c1ccc(F)cc1 | 94.9* | 0.2 | -2.7 | 3.0
COc1ccc(OC)c(Nc2nc3ccc(C)cc3n3cnnc23)c1 | 74.2* | x | x | x
O=C(/C=C/c1ccc(OCCCF)cc1)N1CCN(Cc2ccccc2)CC1 | 61.3* | x | x | x
CC(=O)c1ccc(NC(=S)N2C(C)CCCC2C)cc1 (centres undefined) | 58.9* | -0.1 | -2.3 | 0.0
COc1ccc(NC(=O)COc2cccc(-n3cnnn3)c2)cc1 | -7.0 | x | x | x
COC(=O)c1cc(OC)c(OC)cc1NC(=S)N1CCCC1 | 62.4* | 0.0 | -0.7 | 5.7
O=C(OCCN1C(=O)c2ccccc2C1=O)c1ccccc1 | x | -0.1 | 0.6 | 1.4
CN(CC(=O)Nc1ccccc1Cl)C(=O)COC(=O)Cc1ccc(F)cc1 | -1.8 | x | x | x
O=C(COC(=O)CCCSc1nc2ccccc2[nH]1)Nc1ccc(Cl)cc1 | 2.6 | -0.3 | 1.2 | 0.5
Cc1cccc(N2CCN(c3cccc(C)c3)C2c2cccnc2)c1 | 67.1* | -0.3 | -8.0 | -0.2
COc1ccccc1C(=O)N1N=C(c2ccc(NS(C)(=O)=O)cc2)CC1c1cccs1 (centres undefined) | 54.2* | x | x | x
NS(=O)(=O)c1ccc(N/N=C/c2ccccc2C(=O)O)c([N+](=O)[O-])c1 | 60.5* | 0.5 | -0.5 | 0.5
COC(=O)/C=C/C(=O)Nc1cccc(C(F)(F)F)c1 | 92.9* | 0.0 | -10.8 | 1.3
C=CCc1cccc(CNc2nc3ccccc3n2CCC)c1O | 149.4* | -0.1 | -0.5 | 0.9
Nc1nc(N2CCN(c3ccc(F)cc3)CC2)n[nH]1 | -4.6 | -0.4 | 0.1 | 0.5
COC(=O)C(C)Sc1ncnc2c1nnn2-c1ccc(F)cc1 (centres undefined) | 125.9* | 0.0 | -3.1 | 0.6
COc1ccccc1NS(=O)(=O)c1ccc(NC(=O)Cc2cccs2)cc1 | 58.0* | -0.3 | 5.5 | 0.1
COCCOC(=O)c1c(NC(=O)CN2c3ccccc3CC2C)sc(C(N)=O)c1C (centres undefined) | 12.4 | 0.1 | 0.7 | -0.8
CC(C)(C)OC(=O)NCCCCCc1nnc(SCC(=O)Nc2cccc(Cl)c2)o1 | -0.6 | -0.3 | -3.5 | 0.5
Cc1ccc(-c2cc(-c3ccc(F)cc3)n[nH]2)c(O)c1 | 30.2 | x | x | x
CC1(C(=O)OCC(=O)Nc2ccc(C(N)=O)cc2)CC1(Cl)Cl (centres undefined) | 9.6 | -0.2 | 1.1 | 6.6
CCN(CC(=O)NC(C)C)C(=O)[C@H](C)NC(=O)c1ccc(Br)cc1 | 15.5 | -0.3 | -0.2 | -0.8
CN(CC(=O)NCC(c1ccco1)N1CCCCC1)S(=O)(=O)c1ccc(Cl)cc1 (centres undefined) | 5.9 | x | x | x
Cc1ccc(S(=O)(=O)N(C)C)cc1NC(=O)COC(=O)/C=C/c1ccc2ccccc2n1 | 76.3* | x | x | x
SMILES | HSF-1 act | Hsp70 act | TNF death inh | L929 necroptosis
O=[N+]([O-])c1cccc(-c2ccc3nnc(SCc4ccccn4)n3n2)c1 | 62.6* | 0.2 | -0.5 | 1.9
O=C(O)c1cccnc1Sc1ccccc1 | 72.0* | -0.2 | 0.8 | 0.2
CCOC(=O)CSc1nnc(Cn2nnc(-c3ccccc3)n2)n1C | -5.2 | 0.1 | -0.7 | 0.5
COc1ccc2c(c1)CCc1sc(NC(=O)c3ccco3)nc1-2 | 32.3 | 0.2 | -0.5 | 3.0
COc1ccc(CC(=O)Nc2cccc(/C(C)=N/NC(=O)C3(C)CC3(Br)Br)c2)cc1 (centres undefined) | 6.5 | x | x | x
CCOC(=O)CC(NC(=O)C1c2ccccc2Oc2ccccc21)c1ccccc1Cl (centres undefined) | 102.2* | -0.4 | 2.4 | -0.8
Cc1ccc(C)c(NC(=O)C2CC(O)CN2C(=O)Oc2ccccc2)c1 (centres undefined) | 66.6* | x | x | x
CCCCNC(=S)N/N=C/c1cccc(OCC)c1O | 80.7* | x | 0.1 | 0.4
Cc1ccc2c(COC(=O)c3n[nH]c4ccccc34)cc(=O)oc2c1 | 75.7* | 0.1 | -2.6 | 2.0
Oc1cc(-c2ccccc2)c2ccccc2c1 | 157.1* | -0.2 | 0.3 | 2.2
COC(=O)Cn1cnc2c1c(=O)n(C)c(=O)n2C | -10.1 | -0.2 | 0.3 | 2.0
COc1cc(C(=O)Nc2ccc(NC(C)=O)cc2)ccc1OCc1ccccc1 | 7.5 | -0.2 | 1.4 | -0.1
O=S(=O)(Nc1ccccc1O)c1ccc(-c2ccccc2)cc1 | 65.3* | -0.1 | 5.4 | 0.7
Cc1cc(C)nc(NC(=S)Nc2ccccc2)n1 | 51.4* | 0.6 | -1.4 | -0.9
O=C(OCC(=O)N1CCN(C(=O)c2ccco2)CC1)c1cn(-c2ccccc2)nc1-c1ccccc1 | 13.9 | -0.2 | -11.5 | 79.2*
Cn1cc(C(=O)N2CCN(C(=O)c3ccco3)CC2)c2c3ccccc3n(C)c2c1=O | -26.4 | 0.3 | 0.5 | 1.0
O=C(/C=C/c1cccc([N+](=O)[O-])c1)c1ccc([N+](=O)[O-])o1 | 54.0* | x | x | x
COc1ccc(-c2cn3cc(Cl)ccc3n2)cc1OC | 64.0* | -0.2 | -4.6 | 1.8
COc1ccc(CNC2CCSc3ccccc32)cc1OC (centres undefined) | 62.7* | x | x | x
O=C(/C=C/c1cccc([N+](=O)[O-])c1)c1ccco1 | 29.0 | x | x | x
O=c1[nH]c(CSc2ncnc3sccc23)nc2ccccc12 | 56.1* | x | 0.6 | 0.6
CN1CCN(c2ccc(S(=O)(=O)N3CCCCC3)cc2NC(=O)CSCc2ccccc2)CC1 | 0.1 | x | x | x
CC(=O)c1cccc(N=Cc2c(O)c3ccccc3oc2=O)c1 | 105.7* | x | x | x
O=C(CCN1CCCC1)c1cccs1 | -8.7 | x | 1.5 | 1.3
COC(=O)CCC(=O)Nc1cccc(Br)c1 | 4.8 | 0.9 | 0.5 | -0.9
SMILES | HSF-1 act | Hsp70 act | TNF death inh | L929 necroptosis
COc1ccc(C(CCN2CCOCC2)c2c(O)cc(OC)cc2OC)cc1 (centres undefined) | -10.0 | x | 1.8 | -0.9
Cc1ccc(C)c2[nH]c(=O)c(CN(Cc3ccco3)C(=S)NCC3CCCO3)cc12 (centres undefined) | 76.8* | 0.1 | 2.5 | -1.7
Cc1ccc(C)c(NC(=O)c2ccc(S(=O)(=O)N(C)CC3CCCO3)cc2)c1 (centres undefined) | 12.3 | x | x | x
O=C(CSc1nc2ccccc2[nH]1)c1ccccc1F | 57.0* | x | x | x
Cc1cccc(CCNc2nc3ccccc3n3nnnc23)c1 | 19.3 | -0.2 | -2.7 | -0.1
CCOC(=O)C1CCN(C(=O)C2CCN(C(=O)c3ccc([N+](=O)[O-])cc3)CC2)CC1 | 14.8 | x | x | x
O=C(O)c1cccnc1Sc1ccc(Cl)cc1 | 3.8 | -0.5 | 1.0 | -2.0
O=[N+]([O-])c1ccc(/C=C/C2=NN(c3ccccc3)C(c3ccco3)C2)o1 (centres undefined) | 5.9 | -0.3 | -4.7 | 0.8
O=C(Cn1cnc2sc3c(c2c1=O)CCCC3)NCC(=O)Nc1ccc(F)cc1F | 2.5 | x | x | x
c1ccc(N=Nc2ccc3cccccc2-3)cc1 | 75.4* | x | x | x
Cc1nc(CSc2ccc(Cl)cc2)cs1 | 51.0* | x | x | x
O=c1[nH]c(CSc2ncn[nH]2)nc2ccccc12 | 3.8 | x | 2.5 | 0.5
